Data taken from PubChem BioAssay (NCI).
About 83,000 compounds went through this panel and 20% of them were active in at least one assay; those are over-represented in the sample as a whole.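 Testing used 96-well plates and a 48-hour single-concentration exposure. Example: -40 means 40% of the starting cells died.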 Activity calls are given as the source filed them. Rule for the calls: active = growth percent below 10; inactive = the rest.

system: 786-0 renal; assay: NCI-60 one-dose screen, 48 h (100 = growth as untreated, 0 = no growth, -100 = all killed); details: 10 µM unless noted

| Structure (SMILES) | growth |
| --- | --- |
| CCN(CC)CCCC(C)Nc1c2ccc(Cl)cc2nc2ccc(O)cc12 (centres undefined) | 22.3% (inactive) |
| Cc1ccc(-c2cc3c(cc2O)C2CCCCC2(N2CCOCC2)O3)cc1 (centres undefined) | 108% (inactive) |
| CNC(=O)NCC1OC(n2cnc3c(NC(=O)Nc4ccccc4)ncnc32)C(O[Si](C)(C)C(C)(C)C)C1CC(=O)N(C)OC (centres undefined) | 47.4% (inactive) |
| COc1cc(/C=C/C(=O)c2cccc(-n3cc(-c4ccccc4)[nH]c3=O)c2)ccc1O | 74% (inactive) |
| CC(=O)OC1CCC2(C)C(=CC3C4CCC(=O)C4(C)CCC32)C1 (centres undefined) | 102% (inactive) |
| O=C(Nc1ccccc1-c1nc2ccccc2c(=O)[nH]1)c1cc2ccccc2[nH]1 | 98.1% (inactive) |
| CC(=O)OC[C@H]1OC(Sc2sc(C(=O)c3ccc(Br)cc3)c(N)c2-c2nc3ccccc3s2)[C@H](OC(C)=O)[C@@H](OC(C)=O)[C@@H]1OC(C)=O (some centres undefined) | 62.7% (inactive) |
| O=C(COc1ccc(/C=C2\Oc3ccccc3C2=O)cc1)c1ccc(Cl)cc1 | 91% (inactive) |
| C=CC(=O)Nc1cccc(Oc2nccc(Nc3nnc(C4CC4)s3)n2)c1 | 86.6% (inactive) |
| O=C(NC(CSSCC(NC(=O)c1ccccc1)C(=O)O)C(=O)O)c1ccccc1 (centres undefined) | 105% (inactive) |
| CC(C)(C)c1ccc(/C=C/C(=O)Nc2ccc(O)cc2)cc1 | 69.1% (inactive) |
| CCOc1c(C#N)nnc2c(C#N)c(NC(=O)c3ccccc3)nn12 | 98.4% (inactive) |
| COc1ccc(N=C(c2ccccc2)C2C(=O)c3ccccc3C2=O)cc1 | 97.3% (inactive) |
| COc1ccc(-c2nc(SCCC(C)C)nc(N/N=C\c3ccccc3O)c2C#N)cc1 | 88.9% (inactive) |
